Read-out in assay [1]: E-selectin (Homo sapiens) (UniProt P16581)
Kind of assay: BSK_SAg_Eselectin: BioMAP Diversity Plus: SAg Assay for Eselectin Biomarker Activity (AID 2283091). To be noted: primary human HUVEC with PBMC; actives raise or lower the signal. An outline of the steps:
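Endpoint values derive from bidirectional fitting relative to DMSO, using ELISA-measured E-selectin in a human vascular co-culture (umbilical vein endothelium plus PBMC) sampled 24 h after dosing.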

Read-out in assay [2]: Monokine induced gamma interferon (MIG), CXCL9 (gene 4283)
Kind of assay: BSK_SAg_MIG: BioMAP Diversity Plus: SAg Assay for Monokine induced gamma interferon (MIG) Biomarker Activity (AID 2283092). The following applies: primary human HUVEC with PBMC; actives raise or lower the signal. An outline of the steps:
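HUVEC plus human PBMC co-culture, chemicals dosed and MIG (CXCL9) quantified by ELISA at 24 h. Bidirectional curve fitting against DMSO as negative control and baseline, so both gain and loss of signal count as activity.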

Assay [3] can be described thus: BSK_SAg_PBMCCytotoxicity: PBMC Cytotoxicity Assessment in the BioMAP Diversity Plus: SAg Assay (AID 2283093).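 Further: PBMC viability measured as Alamar Blue reduction fluorescence at 546/580 nm; fitted both ways against DMSO so a hit may be loss or gain of signal.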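 On AC50: PBMC superantigen activated with SEB plus TSST-1 one hour after compound addition.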 To be noted: primary human HUVEC with PBMC. Summed up:
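Alamar Blue reduction (6 h, ex/em 546/580 nm) read after 90 h culture of PBMC pre-dosed 1 h then stimulated with SEB plus TSST-1, 20 ng/mL each. Gain or loss of signal fitted relative to DMSO.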

Read-out in assay [4]: Interleukin-8 (IL8), CXCL8 (gene 3576)
Kind of assay: BSK_SAg_IL8: BioMAP Diversity Plus: SAg Assay for Interleukin-8 (IL8) Biomarker Activity (AID 2283094). To be noted: primary human HUVEC with PBMC; actives raise or lower the signal. Summed up:
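Primary human endothelial cells with PBMC, exposed 24 h; IL-8 determined by ELISA, analysed bidirectionally relative to DMSO.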

Assay [5] is described as follows: BSK_SAg_Proliferation: Cell Proliferation Assessment in the BioMAP Diversity Plus: SAg Assay (AID 2283095).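 Further: relative cell number as total protein by SRB absorbance in sub-confluent culture.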 To be noted: primary human HUVEC with PBMC. An outline of the steps: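 A human primary co-culture of umbilical vein endothelium and blood mononuclear cells receives compound; relative cell number is quantified at 96 h by SRB staining and 560 nm absorbance, with DMSO-referenced bidirectional curve fitting.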

Assay [6] can be described thus: BSK_SAg_SRB: Viability Assessment in the BioMAP Diversity Plus: SAg Assay (AID 2283096).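 Further: cells read one day after compound addition; hits may be either gain or loss of signal compared with DMSO.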 The following applies: primary human HUVEC with PBMC. Summed up: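 SRB absorbance at 560 nm served as the viability read-out. Cells (HUVEC plus peripheral blood mononuclear cells) were TCA-fixed and stained 24 h post-dosing; activity fitted in both directions against DMSO controls.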

One may read the AC50 as the midpoint of the concentration-response curve, whichever way the signal moves.

Each structure is given as a SMILES string. Where “and” joins values, the source holds several entries; their conditions need not be identical. Identical values can stand only once. A structure can be active in one record and inactive in another. Calls of active or inactive are those of the source. How the source made its calls: active means hit-call score of the fitted dose curve at least 0.9, where 1 is the maximum; inactive means score below 0.9.

E-selectin (Homo sapiens), sequence (P16581 whole entry, looked up): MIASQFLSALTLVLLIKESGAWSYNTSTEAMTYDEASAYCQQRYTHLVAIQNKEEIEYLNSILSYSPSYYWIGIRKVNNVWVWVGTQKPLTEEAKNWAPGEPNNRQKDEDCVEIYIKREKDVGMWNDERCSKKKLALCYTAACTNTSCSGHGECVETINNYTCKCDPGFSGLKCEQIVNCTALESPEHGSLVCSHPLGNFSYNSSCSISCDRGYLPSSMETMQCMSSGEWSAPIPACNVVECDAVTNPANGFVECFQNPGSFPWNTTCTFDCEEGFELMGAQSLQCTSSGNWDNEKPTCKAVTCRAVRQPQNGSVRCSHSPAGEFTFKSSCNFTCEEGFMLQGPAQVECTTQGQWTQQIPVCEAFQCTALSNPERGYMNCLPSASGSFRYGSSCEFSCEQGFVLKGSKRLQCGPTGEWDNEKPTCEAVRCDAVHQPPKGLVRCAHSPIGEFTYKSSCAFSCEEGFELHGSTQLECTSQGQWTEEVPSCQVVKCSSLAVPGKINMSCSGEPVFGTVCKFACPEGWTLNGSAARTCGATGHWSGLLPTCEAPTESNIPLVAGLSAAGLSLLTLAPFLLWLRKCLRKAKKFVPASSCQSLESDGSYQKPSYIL

Consider `CC(C)(C)c1cc(CCC(=O)NCCCCCCNC(=O)CCc2cc(C(C)(C)C)c(O)c(C(C)(C)C)c2)cc(C(C)(C)C)c1O`, for which the result in assay [1], in assay [2], in assay [3], in assay [4], in assay [5] and in assay [6] was inactive.

For the compound `O=S(=O)(Cl)C(F)(F)C(F)(F)C(F)(F)C(F)(F)C(F)(F)C(F)(F)C(F)(F)C(F)(F)F`, the AC50 in assay [1] is 37.5 µM (active); in assay [6] it was 43.2 µM (active) and 55.5 µM (active). Moreover, the result in assay [1], in assay [2], in assay [3], in assay [4] and in assay [5] was inactive.

For `FC(F)(F)C(F)(F)C(F)(F)C(F)(F)C(F)(F)C(F)(F)C(F)(F)CCI`, the result in assay [1], in assay [2], in assay [3], in assay [4], in assay [5] and in assay [6] was inactive.

For the compound `C=CC(=O)OCC(F)(F)C(F)(F)C(F)(F)C(F)(F)C(F)(F)C(F)(F)C(F)(F)C(F)F`, the AC50 in assay [1] is 30 µM (active); in assay [3], 26.8 µM (active) and 16.6 µM (active); in assay [4], 20.8 µM (active); in assay [5] it was 36.8 µM (active) and 27.1 µM (active). The result in assay [1], in assay [2], in assay [4] and in assay [6] was inactive.

`NS(=O)(=O)C(F)(F)C(F)(F)C(F)(F)C(F)(F)C(F)(F)C(F)(F)F`: the AC50 was 41.7 µM (active) and 21.7 µM (active) in assay [1]; 11.8 µM (active) in assay [3]; 30 µM (active) in assay [4]; 55.3 µM (active) in assay [6]. Also, the outcome in assay [2], in assay [3], in assay [4], in assay [5] and in assay [6] was inactive.

Take `O=S(=O)(OCC(F)(F)F)C(F)(F)C(F)(F)C(F)(F)C(F)(F)F`: the outcome in assay [1], in assay [2], in assay [3], in assay [4], in assay [5] and in assay [6] was inactive. Also, the AC50 in assay [4] is 30 µM (active).

Consider `NC(=O)C(F)(F)C(F)(F)C(F)(F)C(F)(F)C(F)(F)C(F)(F)C(F)(F)F`, for which the result in assay [1], in assay [2], in assay [3], in assay [4], in assay [5] and in assay [6] was inactive.

Consider `Cc1ccc(O)c(-n2nc3ccccc3n2)c1`, for which the outcome in assay [1], in assay [2], in assay [3], in assay [4], in assay [5] and in assay [6] was inactive.

As to `CN(C(=O)C(F)(F)C(F)(F)C(F)(F)F)[Si](C)(C)C`, the outcome in assay [1], in assay [2], in assay [3], in assay [4], in assay [5] and in assay [6] was inactive.

Consider `CCOC(C=C(C)CCC=C(C)C)OCC`, for which the result in assay [1], in assay [2], in assay [3], in assay [4] and in assay [6] was inactive. In addition, the concentration at half-maximal activity (AC50) in assay [5] was 34.4 µM (active).

As to `CCN=C1C=CC(=C(c2ccc(N(CC)CC)cc2)c2ccc(N(CC)CC)cc2)c2ccccc21`, the AC50 was 1.45 µM (active) and 1.11 µM (active) in assay [1]; 1.82 µM (active) and 1.55 µM (active) in assay [2]; 2.52 µM (active) and 2.57 µM (active) in assay [3]; 1.47 µM (active) and 1.15 µM (active) in assay [4]; 419 nM (active) and 401 nM (active) in assay [5]; 1.78 µM (active) and 2.37 µM (active) in assay [6].

As to `OCC(F)(F)C(F)(F)C(F)(F)C(F)(F)C(F)(F)C(F)(F)CO`, the result in assay [1], in assay [2], in assay [3], in assay [4], in assay [5] and in assay [6] was inactive.

For `O=C(O)C(F)(F)C(F)(F)C(F)(F)C(=O)O`, the result in assay [1], in assay [2], in assay [3], in assay [4], in assay [5] and in assay [6] was inactive.

For the compound `O=C=Nc1cccc2c(N=C=O)cccc12`, the outcome in assay [1], in assay [2], in assay [3], in assay [4], in assay [5] and in assay [6] was inactive.

As to `NC(=O)C(F)(F)C(F)(F)C(F)(F)F`, the result in assay [1], in assay [2], in assay [3], in assay [4], in assay [5] and in assay [6] was inactive.

Regarding `NC(=O)C(F)(F)C(F)(F)C(F)(F)C(F)(F)C(N)=O`, the result in assay [1], in assay [2], in assay [3], in assay [4], in assay [5] and in assay [6] was inactive.

Consider `OCC(F)(F)C(F)(F)C(F)(F)C(F)(F)C(F)(F)C(F)(F)C(F)(F)C(F)(F)CO`, for which the result in assay [1], in assay [2], in assay [4], in assay [5] and in assay [6] was inactive. Besides, the AC50 is 43.8 µM (active) and 50.7 µM (active) in assay [3]; 45.5 µM (active) in assay [5].

`FC(F)(F)C(F)(F)C(F)(F)CC1CO1` (stereo unspecified): the result in assay [1], in assay [2], in assay [3], in assay [4], in assay [5] and in assay [6] was inactive.

Consider `C=CC(=O)OCC(F)(F)C(F)(F)C(F)(F)COC(=O)C=C`, for which the concentration at half-maximal activity (AC50) in assay [1] was 8.53 µM (active) and 9.25 µM (active); in assay [2] it was 19.3 µM (active) and 18.6 µM (active); in assay [3] it was 14.2 µM (active) and 12.8 µM (active); in assay [4], 14.2 µM (active) and 5.57 µM (active); in assay [5], 6.99 µM (active) and 5.35 µM (active); in assay [6], 43.7 µM (active) and 45.6 µM (active).

Regarding `C=CC(=O)OCCC(F)(F)C(F)(F)C(F)(F)C(F)(F)F`, the half-maximal activity concentration (AC50) in assay [1] is 40.1 µM (active) and 40 µM (active); in assay [3], 30 µM (active); in assay [4], 33 µM (active) and 30.1 µM (active); in assay [5], 30 µM (active). For the same compound, the outcome in assay [2] and in assay [6] was inactive.

Consider `O=C=NCc1cccc(CN=C=O)c1`, for which the outcome in assay [1], in assay [2], in assay [3], in assay [4], in assay [5] and in assay [6] was inactive.

For the compound `O=S(=O)(O)CCC(F)(F)C(F)(F)C(F)(F)C(F)(F)C(F)(F)C(F)(F)C(F)(F)C(F)(F)F`, the outcome in assay [1], in assay [2], in assay [3], in assay [4], in assay [5] and in assay [6] was inactive.

For `CO[Si](C)(CCC(F)(F)C(F)(F)C(F)(F)C(F)(F)C(F)(F)C(F)(F)F)OC`, the result in assay [1], in assay [2], in assay [3], in assay [4], in assay [5] and in assay [6] was inactive.

For `O=C(O)CCC(F)(F)C(F)(F)C(F)(F)C(F)(F)C(F)(F)C(F)(F)C(F)(F)F`, the outcome in assay [1], in assay [2], in assay [3], in assay [4], in assay [5] and in assay [6] was inactive.

Turning to `Cc1cc(O)c(C(C)(C)C)cc1C(C)(C)C`, the AC50 in assay [1] is 5.34 µM (active); in assay [2], 10.2 µM (active); in assay [3], 3.79 µM (active); in assay [4], 5.33 µM (active); in assay [5], 3.82 µM (active); in assay [6], 6.3 µM (active).

In the case of `OCCCC(F)(F)C(F)(F)C(F)(F)C(F)(F)C(F)(F)C(F)(F)C(F)(F)C(F)(F)F`, the concentration at half-maximal activity (AC50) was 52 µM (active) and 54 µM (active) in assay [1]; 53.4 µM (active) and 53.2 µM (active) in assay [2]; 17.3 µM (active) and 14.4 µM (active) in assay [3]; 43.2 µM (active) and 37 µM (active) in assay [4]; 10.2 µM (active) and 14.6 µM (active) in assay [5]; 27 µM (active) and 47.8 µM (active) in assay [6].

On to `Brc1nc2ccccc2s1`, for which the outcome in assay [1], in assay [2], in assay [3], in assay [4], in assay [5] and in assay [6] was inactive.

For `CCN(CCO)S(=O)(=O)C(F)(F)C(F)(F)C(F)(F)C(F)(F)C(F)(F)C(F)(F)C(F)(F)C(F)(F)F`, the outcome in assay [1], in assay [2] and in assay [4] was inactive. Further, the AC50 in assay [3] is 39.9 µM (active) and 22.9 µM (active); in assay [5] it was 23.6 µM (active) and 18.6 µM (active); in assay [6] it was 30 µM (active) and 27.9 µM (active).

With `OC(O)C(F)(F)C(F)(F)F`, the outcome in assay [1], in assay [2], in assay [3], in assay [4], in assay [5] and in assay [6] was inactive.

`NCC(F)(F)C(F)(F)C(F)(F)C(F)(F)C(F)(F)C(F)(F)F`: the outcome in assay [1], in assay [2], in assay [3], in assay [4], in assay [5] and in assay [6] was inactive.

As to `O=C(O)C(F)(F)C(F)(F)C(F)(F)OC(F)(C(F)(F)F)C(F)(F)F`, the result in assay [1], in assay [2], in assay [3], in assay [4], in assay [5] and in assay [6] was inactive.

Take `O=S(=O)(O)CCC(F)(F)C(F)(F)C(F)(F)C(F)(F)F`: the result in assay [1], in assay [2], in assay [3], in assay [4], in assay [5] and in assay [6] was inactive.

Regarding `O=C(Cl)C(F)(F)C(F)(F)C(F)(F)C(F)(F)C(F)(F)C(F)(F)C(F)(F)F`, the outcome in assay [1], in assay [2], in assay [3], in assay [4], in assay [5] and in assay [6] was inactive.

Values taken from PubChem BioAssay (EPA / NIEHS).
